From PubChem BioAssay (NCI)
The panel holds about 83,000 compounds, 20% with a hit somewhere; the sample as a whole holds those more often.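 Testing used 96-well plates and a 48-hour single-concentration exposure. Example: -40 means 40% of the starting cells died.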 Unmarked numbers belong to inactive results. The source made the active and inactive calls. The calls were made as follows: active = growth percent below 10; inactive = the rest.

The compounds below were run on OVCAR-5 ovarian (assay: NCI-60 one-dose screen, 48 h (100 = growth as untreated, 0 = no growth, -100 = all killed)). Settings: 10 µM unless noted.
Compound `COc1cc(-c2csc(NC(=O)Nc3cccc(C(F)(F)F)c3)n2)cc(OC)c1OC` has a growth of 80.3%. Work on `O=C(Cc1ccc(Nc2ccnc(C(F)(F)F)c2)cc1)N/N=C/c1ccccc1O` yielded a growth of 28.1%. Compound `COc1ccc2nc(C)cc(Nc3ccccc3O)c2c1` has a growth of 108%. Compound `C[C@]12CCc3nc(Nc4ccc(O)cc4)sc3C1=CC[C@@H]1[C@@H]2CC[C@]2(C)/C(=N/NC(N)=S)CC[C@@H]12` has a growth of 49.9%. With `CN(C)CCOc1nc2c3cccnc3cc(-c3cccc(Cl)c3)c2c2ncccc12` the growth was 45.5%. `Oc1[nH]c2ccccc2c1/C=c1/ccc2c(c1)N=C(c1ccc(C(F)(F)F)cc1)N=2` gave a growth of 72.3%. With `COc1ccc(/C(=C\c2ccc3c(c2)OCO3)C(=O)Nc2nc3ccc(F)cc3s2)cc1OC` the growth was 104%. In the case of `O=C(Nc1ccccc1Cl)Oc1ccc2ccccc2c1`, the growth is reported as 89%. `Nc1nc2c(c3ncccc13)C(c1ccccc1)Cc1ncccc1-2` (stereo unspecified) gave a growth of 92.8%. Work on `COc1ccccc1NC(=O)OCC12COCN1COC2` yielded a growth of 96.4%. `COc1cc2c(cc1C)NC(=O)/C2=C\c1c[nH]c2ccccc12` was tested, and the growth was 75.3%. `C=C(C)[C@@H]1CC[C@]2(C)[C@H](CC=C3[C@@H]4C[C@](C)(C(=O)N5CCN(C)CC5)CC[C@]4(C)CC[C@]32C)[C@@]1(C)CCC#N` was tested, and the growth was 88.2%. `COc1ccc(NC(=O)/C=C/c2ccc(Cl)c(Cl)c2)cn1` was tested, and the growth was 84.6%. `CC(C)c1[nH]ncc1-c1nc2ccc3[nH]ncc3c2c2c1CCCC2` was tested, and the growth was 48.7%. `COc1ccc(NC(=O)c2ccc(C(F)(F)F)nc2Nc2ccc(Cl)cc2C)cc1Cl` was tested, and the growth was 10.1%. With `NCCCOc1cc2ccccc2cc1C(=O)NCCCOc1cc2ccccc2cc1C(=O)Nc1ccc(Cl)cc1O` the growth was -92.5% (active). Work on `C/C=C(\C)C(C(=O)NC1CCCCC1)N(C(=O)C1CCc2cc(F)ccc2O1)c1ccc([N+](=O)[O-])cc1` (stereo unspecified) yielded a growth of 93.4%. In the case of `O=C(Cn1nncc1CN1C(=O)CSC1=O)Nc1ccc(F)cc1`, the growth is reported as 107%. With `CCC(C)C1NC(=O)c2nc(oc2-c2ccccc2)-c2csc(n2)-c2csc(n2)-c2nc(oc2C)-c2coc(n2)CNC(=O)C(C(C)CC)NC1=O` (stereo unspecified) the growth was -86.1% (active). With `C=CCn1c(C)nc2cc(Nc3nc(N4CCCC4)nc4nc[nH]c34)ccc21` the growth was 30.6%. `Clc1ccc(Nc2ncnc3c2sc2ncccc23)cc1` showed a growth of 58.2%. `Cc1ccc(NC(=O)c2nc(S(C)(=O)=O)oc2-c2ccc(F)cc2)cc1Nc1ccc2ncn(C)c(=O)c2c1` showed a growth of 102%. With `CCCCNCC(O)c1cc(-c2ccc(C(F)(F)F)cc2)nc(-c2ccc(C(F)(F)F)cc2)c1` (stereo unspecified) the growth was -74.9% (active).

These compounds were tested on OVCAR-4 ovarian in the same assay as above. Settings: 10 µM unless noted.
With `CCOC(=O)C1=C(C)NC(SCc2nnc(-c3ccc(Cl)cc3)o2)=NC1c1ccc(Cl)cc1` (stereo unspecified) the growth was 70%. With `O=Cc1ccc2nc(C(Cl)(Cl)Cl)ccc2c1` the growth was 110%. With `CCCc1n(Cc2ccc3ccccc3c2)c2ccccc2[n+]1Cc1ccc2ccccc2c1` the growth was -16% (active). In the case of `CC(CN1CCN(CCOCCO)CC1)CN1c2ccccc2Sc2ccc(Cl)cc21` (stereo unspecified), the growth is reported as 75.7%. In the case of `Clc1ccc(Nc2ncnc3c2sc2ncccc23)c(Cl)c1`, the growth is reported as 84.9%. `COc1ccc(/C=C(/C(=O)N2CCN(c3ccccc3)CC2)c2cc(OC)c(OC)c(OC)c2)cc1O` gave a growth of 55.7%. With `C#CCNC(=S)N/N=C(\C)c1ccccn1` the growth was 29.1%. Work on `CC(C)NC(=O)OCC#CCOC(=O)NC(C)C` yielded a growth of 121%. For `Cc1cc(C)c2c(n1)sc1c(Nc3ccc(Cl)cc3Cl)ncnc12`, the growth was 68%. In the case of `CCCCn1cnc(-c2cc(-c3ccccc3)cc(C(F)(F)F)c2)n1`, the growth is reported as 106%. Compound `O=C1c2ccccc2C(=O)c2c1oc1ccc3ccccc3c21` has a growth of 34.1%. For `COC1=CC(c2ccc[nH]2)=N/C1=C\c1[nH]c(C)c(C(=O)CCCCCCCCC(=O)O[C@H]2CC[C@H]3C4CCc5cc(O)ccc5C4CC[C@]23C)c1C` (stereo partly specified), the growth was 49.7%. Compound `CCSc1ccc([C@@H]2[C@@H](N)C(=O)N2c2cc(OC)c(OC)c(OC)c2)cc1` has a growth of 54.4%. For `COc1ccc2[nH]cc(C(c3ccc(Cl)cc3)N3CCCC3)c2c1` (stereo unspecified), the growth was 104%. `Oc1[nH]c2ccc(Cl)cc2c1/C=c1/ccc2c(c1)N=C(c1ccc(F)cc1)N=2` showed a growth of 79.4%. `COc1cc(-c2csc(NC(=O)Nc3cccc(C(F)(F)F)c3)n2)cc(OC)c1OC` gave a growth of 29.9%. In the case of `O=C(Cc1ccc(Nc2ccnc(C(F)(F)F)c2)cc1)N/N=C/c1ccccc1O`, the growth is reported as 18.4%. With `COc1ccc2nc(C)cc(Nc3ccccc3O)c2c1` the growth was -76.1% (active). For `C[C@]12CCc3nc(Nc4ccc(O)cc4)sc3C1=CC[C@@H]1[C@@H]2CC[C@]2(C)/C(=N/NC(N)=S)CC[C@@H]12`, the growth was -16.9% (active). For `CN(C)CCOc1nc2c3cccnc3cc(-c3cccc(Cl)c3)c2c2ncccc12`, the growth was 20.6%. In the case of `Oc1[nH]c2ccccc2c1/C=c1/ccc2c(c1)N=C(c1ccc(C(F)(F)F)cc1)N=2`, the growth is reported as 69.1%. `COc1ccc(/C(=C\c2ccc3c(c2)OCO3)C(=O)Nc2nc3ccc(F)cc3s2)cc1OC` gave a growth of 93.8%. `O=C(Nc1ccccc1Cl)Oc1ccc2ccccc2c1` showed a growth of 101%. Compound `Nc1nc2c(c3ncccc13)C(c1ccccc1)Cc1ncccc1-2` (stereo unspecified) has a growth of 94.1%. `COc1ccccc1NC(=O)OCC12COCN1COC2` gave a growth of 105%. Work on `COc1cc2c(cc1C)NC(=O)/C2=C\c1c[nH]c2ccccc12` yielded a growth of 64.8%. `C=C(C)[C@@H]1CC[C@]2(C)[C@H](CC=C3[C@@H]4C[C@](C)(C(=O)N5CCN(C)CC5)CC[C@]4(C)CC[C@]32C)[C@@]1(C)CCC#N` gave a growth of 62.9%. `COc1ccc(NC(=O)/C=C/c2ccc(Cl)c(Cl)c2)cn1` was tested, and the growth was 20.5%. Compound `CC(C)c1[nH]ncc1-c1nc2ccc3[nH]ncc3c2c2c1CCCC2` has a growth of 75.8%. `COc1ccc(NC(=O)c2ccc(C(F)(F)F)nc2Nc2ccc(Cl)cc2C)cc1Cl` showed a growth of 24.6%. In the case of `NCCCOc1cc2ccccc2cc1C(=O)NCCCOc1cc2ccccc2cc1C(=O)Nc1ccc(Cl)cc1O`, the growth is reported as -77.4% (active). With `C/C=C(\C)C(C(=O)NC1CCCCC1)N(C(=O)C1CCc2cc(F)ccc2O1)c1ccc([N+](=O)[O-])cc1` (stereo unspecified) the growth was 79%. In the case of `O=C(Cn1nncc1CN1C(=O)CSC1=O)Nc1ccc(F)cc1`, the growth is reported as 103%. `CCC(C)C1NC(=O)c2nc(oc2-c2ccccc2)-c2csc(n2)-c2csc(n2)-c2nc(oc2C)-c2coc(n2)CNC(=O)C(C(C)CC)NC1=O` (stereo unspecified) was tested, and the growth was -80.6% (active). In the case of `C=CCn1c(C)nc2cc(Nc3nc(N4CCCC4)nc4nc[nH]c34)ccc21`, the growth is reported as -30.4% (active). `Clc1ccc(Nc2ncnc3c2sc2ncccc23)cc1` gave a growth of 85.4%. In the case of `Cc1ccc(NC(=O)c2nc(S(C)(=O)=O)oc2-c2ccc(F)cc2)cc1Nc1ccc2ncn(C)c(=O)c2c1`, the growth is reported as 104%. With `CCCCNCC(O)c1cc(-c2ccc(C(F)(F)F)cc2)nc(-c2ccc(C(F)(F)F)cc2)c1` (stereo unspecified) the growth was -93.9% (active).
